Measured values published in article PMC5540273 (PLoS ONE, 2017).

These compounds were tested on CAMK4. Details: concentration: 1 μM, replicates: in singlicate; n = 1.
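Note: KINOMEscan kinase panel screen.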

Structure (SMILES)	%Inh
COc1cc(Nc2ccnc3cc(-c4ccncc4)ccc23)cc(OC)c1OC.Cl [GW494610]	0%
COc1cccc(-c2nc(-c3ccccc3)[nH]c2-c2ccncc2)c1 [SB-610250]	0%
O=C1NC(=O)C(c2ccccc2Cl)=C1Nc1cccc(Cl)c1 [SB-342409]	47%
O=C(O)C(F)(F)F.O=c1[nH]ccc2nc(N[C@@H]3CCNC3)nc(Nc3cc(Cl)cc(Cl)c3)c12 [GSK2188764]	95.9%

What follows are compounds tested on CAMKK1. Details: concentration: 1 μM, replicates: in singlicate; n = 1.

Structure (SMILES)	%Inh
O=C(Nc1n[nH]c2cc(-c3cccs3)ccc12)C1CC1 [SB-731284]	17%
Fc1cc(Cl)ccc1Nc1ccnc2cc(-c3ccc(CN4CCSCC4)o3)ccc12 [GW560106]	25%
Fc1cc(Cl)ccc1Nc1ccnc2cc(-c3ccc(CN4CCOCC4)o3)ccc12 [GW560109]	0%
COc1ccc(NC(=O)c2ccoc2)cc1-c1ccc(C(=O)NCC2CC2)cc1 [GW810437]	15%
COC(=O)Nc1nc2ccc(Oc3ccc(CC(=O)Nc4cc(C(F)(F)F)ccc4F)cc3)cc2[nH]1 [GW680903]	0%
O=C(Nc1n[nH]c2nc(-c3cccc(O)c3)ccc12)C1CC1 [SB-711805]	0%
Cc1cccc(Nc2nc(N[C@H]3CCCC[C@H]3N)ncc2C(N)=O)c1.Cl [GSK986310]	22%
CCn1c(-c2nonc2N)nc2c(-c3ccccc3)ncc(OCCCN)c21.O=C(O)C(F)(F)F.O=C(O)C(F)(F)F [GSK260205]	0%
COc1ccc(C)c(Nc2ccnc(Nc3ccc(-c4cnc[nH]4)cc3)n2)c1.Cl [GW784041]	19%
CS(=O)(=O)c1cccc(CNc2nc(Nc3ccc4c(c3)CCC(=O)N4)ncc2C(F)(F)F)c1	20%
O=C(O)C(F)(F)F.O=c1[nH]ccc2nc(N[C@@H]3CCNC3)nc(Nc3ccc4c(c3)S(=O)(=O)CC4)c12 [GSK2181306]	92.1%
COc1cc(Nc2nccc(N3CCC(NS(=O)(=O)c4ccc(NC(C)=O)cc4)CC3)n2)cc(OC)c1OC [GSK1379825]	23%
CN(C)CCNS(=O)(=O)c1ccc(-c2ccnc3[nH]ccc23)cc1 [GSK977620]	0%
Nc1cccc(-c2ccc3c(N)n[nH]c3c2)c1 [GSK2193613]	2%
Cc1ccc(NC(=O)c2ccnc(N3CCCCC3)c2)cc1-c1ccc(C(=O)NCC2CC2)cc1 [GW775610]	0%
c1ccc(Oc2ccc(Nc3ccnc4cc(-c5ccc(CN6CCCCC6)o5)ccc34)cc2)nc1 [GW567143]	0%
CC(C)c1nc(-c2cccc(NS(=O)(=O)c3c(F)cccc3F)c2)c(-c2ccnc(Nc3ccc(N4CCOCC4)nc3)n2)s1.Cl [GSK1723980]	14%
CN(c1ccc(NC(=O)N2CCN(CCCN3CCOCC3)CC2)cc1)c1ccnc(Nc2ccc(CS(C)(=O)=O)cc2)n1.Cl [GW830899]	19%
Cn1cc(-c2ccc3c(c2)CCN3C(=O)Cc2cc(F)cc(F)c2F)c2c(N)ncnc21 [GSK2634140]	27%
CC(C)NCC(Cc1ccccc1)NC(=O)c1cc(Br)c(-c2ccnc3[nH]ccc23)s1.Cl.Cl (stereo not drawn) [GSK1383281]	33%
COc1cccc(C2=C(Nc3cccc(O)c3)C(=O)NC2=O)c1 [SB-390771]	15%
COc1cccc(CC(=O)N2CCc3cc(-c4cn(C)c5ncnc(N)c45)ccc32)c1 [GSK2608899]	7%
O=C(Nc1n[nH]c2nc(-c3ccccc3O)ccc12)C1CC1 [SB-711880]	3%
N#CC1(c2cccc(C(=O)Nc3cccc(Oc4ccc5nc(NC(=O)C6CC6)sc5n4)c3)c2)CC1	9%
COc1cc(Nc2nccc(N3CCC(NC(=O)Nc4ccc5c(c4)OCO5)C3)n2)cc(OC)c1OC (stereo not drawn) [GSK1379766]	21%
Cc1ccc(-c2ccc3occ(-c4ccc(S(C)=O)cc4)c3c2)nn1 (stereo not drawn)	11%
CN(c1ccc(F)c(NC(=O)c2cccc(OC(C)(C)C#N)c2Cl)c1)c1ccc2nc(NC(=O)C3CC3)sc2n1	10%
CN(c1ccc2c(c1)nc(NCc1ccccc1)n2C)c1ccnc(Nc2ccc(CS(C)(=O)=O)cc2)n1.Cl [GW811603]	14%
Nc1ncc(-c2ccc3nccc(-c4ccncc4)c3c2)cc1S(=O)(=O)N1CCCCC1 [GSK1693850]	24%
